Mtb FBA inh – Mtb FBA enzyme inhibitors, primary screen, biochemical, fluorescence, strain H37Rv | 360,000 tested, 2.3% active | AID 588726, 2011 | purified M. tuberculosis FBA, fluorescence read-out | Fructose-bisphosphate aldolase (Mycobacterium tuberculosis (strain ATCC 25618 / H37Rv)), … | inhibition, % at 1 µM; in the data active = inhibition above about 27%;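 also: 0% = vehicle and 100% = reference inhibitor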
BoNT-F LC inh – BoNT/F light chain protease inhibitors, primary screen, biochemical, flow cytometry, MLPCN library; Botulinum neurotoxin type F light chain protease (Clostridium botulinum); Multiplex microsphere protease cleavage assay; inhibition, % at 10 µM; AID 588497, 2011; 360,000 tested, 0.22% active; in the data active = inhibition above about 35%, passing the limit was not always enough; inconclusive = no clear call, values can overlap the other calls; also: plate controls were buffer without enzyme for full effect and enzyme alone for no effect
Anthrax LF inh2 – Bacillus anthracis LF protease inhibitors, primary screen, biochemical, multiplex microsphere, MLPCN library; multiplex microsphere protease cleavage assay; inhibition, % at 10 µM; Lethal factor (Bacillus anthracis), P15917; 360,000 tested, 0.12% active; also: plate controls were buffer without enzyme for full effect and enzyme alone for no effect
Target sequence (P15917 whole entry, looked up): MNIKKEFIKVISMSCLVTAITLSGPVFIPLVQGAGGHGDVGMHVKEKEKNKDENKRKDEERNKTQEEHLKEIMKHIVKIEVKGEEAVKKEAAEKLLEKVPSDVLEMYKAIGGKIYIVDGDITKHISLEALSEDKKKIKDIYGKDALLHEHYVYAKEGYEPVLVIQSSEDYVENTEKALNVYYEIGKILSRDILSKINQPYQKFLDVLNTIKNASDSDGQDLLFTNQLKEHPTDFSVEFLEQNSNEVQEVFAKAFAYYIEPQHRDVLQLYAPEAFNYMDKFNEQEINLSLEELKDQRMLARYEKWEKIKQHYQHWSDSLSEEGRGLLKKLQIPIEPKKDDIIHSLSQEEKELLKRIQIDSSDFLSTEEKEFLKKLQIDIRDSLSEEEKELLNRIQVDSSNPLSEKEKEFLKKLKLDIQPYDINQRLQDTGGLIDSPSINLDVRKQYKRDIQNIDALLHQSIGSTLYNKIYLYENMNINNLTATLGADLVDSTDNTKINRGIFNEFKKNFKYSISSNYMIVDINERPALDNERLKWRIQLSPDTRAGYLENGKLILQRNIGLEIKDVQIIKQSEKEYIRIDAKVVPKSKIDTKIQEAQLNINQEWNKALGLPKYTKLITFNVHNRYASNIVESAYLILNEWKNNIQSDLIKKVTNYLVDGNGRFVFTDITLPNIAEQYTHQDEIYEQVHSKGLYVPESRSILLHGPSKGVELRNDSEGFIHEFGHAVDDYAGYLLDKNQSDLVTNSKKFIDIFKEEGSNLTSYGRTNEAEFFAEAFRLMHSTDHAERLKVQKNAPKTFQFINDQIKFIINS
Autofluor counter – counter-screen for toxin protease inhibitors: compound fluorescence. compound autofluorescence counterscreen, microsphere flow cytometry; active compounds read high. fluorescence intensity (test concentration not listed). 360,000 tested, 3.1% active; in the data active = fluorescence intensity above about 16000; inconclusive = no clear call, values can overlap the other calls
BoNT A protease – BoNT/A light chain protease inhibitors, primary screen, biochemical, flow cytometry, MLPCN library | Botulinum neurotoxin type A light chain protease (Clostridium botulinum A str. ATCC 3502) | 360,000 tested, 0.17% active | inhibition, % at 10 µM | multiplex microsphere protease substrate cleavage; also: plate controls were buffer without enzyme for full effect and enzyme alone for no effect
GDH-TPI inh – GDH-TPI coupling enzyme inhibitors, primary screen, artefact control for M. tuberculosis FBA inhibitor project, biochemical, absorbance, full deck; GDH-TPI coupled enzyme counterscreen, NADH absorbance; inhibition, % at 4.8 µM; 360,000 tested, 1.2% active; in the data active = inhibition above about 30%;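 also: 0% = DMSO wells and 100% = wells lacking the enzyme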
Starred values were filed as active, the others as inactive; ? = inconclusive; . = not tested or not shown; + = active, no number. Shown are actives, neighbours in structure and some others; about 6.6% of the full set was active somewhere. Rule as the data show it, unless noted: active = inhibition above about 30%; inconclusive = no clear call, values can overlap the other calls; inactive = below that.

SMILES	Mtb FBA inh	BoNT-F LC inh	Anthrax LF inh2	Autofluor counter	BoNT A protease	GDH-TPI inh
CCOC(=O)c1cc2c(c(-c3ccccc3)n1)[C@H](CCO)N(S(=O)(=O)C(C)(C)C)C2	3.2	-4.3	3.4	3797	-0.2	7.3
CC(=O)c1nn(-c2cccc(Br)c2)cc1C(=O)c1ccc(C)cc1	-2.1	?	?	?	-1.4	16.8
O=c1oc2c(CN3CCOCC3)c(O)ccc2c2c1CCCC2	+	-1.2	-5.1	3103	-0.4	28.6
COc1ccc(S(=O)(=O)NC2CC(C)(C)NC(C)(C)C2)cc1C(C)C	-0.1	-0.8	-5.5	6289	0.3	-6.6
COc1ccc(/C=C(/NC(=O)c2ccco2)C(=O)N2CCCC2=O)cc1	-2.4	-5.9	0.4	2339	-0.5	6.0
Cn1c(=O)c2[nH]c(N=NN3CCCCC3)nc2n(C)c1=O	-6.8	-4.9	-0.8	3767	-0.4	54.4*
CC1CN(c2ccc([N+](=O)[O-])nc2)CC(C)O1 (stereo unspecified)	-2.5	-1.2	0.1	4474	-0.6	-7.9
CCOC(=O)C(=CNc1ccccc1N1CCOCC1)C(=O)OCC	-0.7	?	-16.1	3414	7.4	50.3*
Cc1cc(NS(=O)(=O)c2ccc(NC(=O)/C=C/c3ccco3)cc2)nc(C)n1	3.0	-7.6	-4.4	3720	-1.6	47.8*
C=CCNC(=O)/C(=C\C=C\c1ccccc1)NC(=O)c1ccc(OCCCC)cc1	3.2	8.9	-1.5	2082	-0.1	35.3*
COc1ccc2cc3cc(C(=O)N4CCCCC4C)oc3nc2c1 (stereo unspecified)	40.4*	-4.7	-0.6	4159	4.5	49.0*
CC(C)N(Cc1nc(-c2ccc(Cl)cc2)no1)C(=O)C(c1ccccc1)c1ccccc1	-0.7	1.5	-1.4	15639	2.4	14.6
CCN(CC)CCn1c(=S)[nH]c2cc3c(cc2c1=O)OCO3	4.9	-2.3	-1.0	23550*	?	2.4
Cn1nc(C(=O)NCc2ccc(F)cc2)c2ccccc2c1=O	2.3	0.4	-3.1	22634*	1.7	-2.6
CC1(C)CC(=O)c2sc(NS(C)(=O)=O)nc2C1	0.1	-19.9	-3.2	13062	-1.7	35.0*
COc1ccc(CC(=O)Nc2c3c(nn2-c2cccc(C)c2C)CS(=O)(=O)C3)cc1	1.2	1.1	0.8	22126*	0.7	-10.5
COc1cc(/C=N/NC(=O)c2nnn(-c3nonc3N)c2C)ccc1OCc1ccc(Cl)cc1	-4.0	-3.2	-1.1	3391	0.0	0.0
CCC(C)[C@H](NC(=O)N1CC(=O)Nc2ccccc21)C(=O)Nc1nccs1 (stereo partly specified)	-1.0	-1.9	0.5	4323	0.9	2.4
COc1ccc(C(=O)/C=C/Nc2cc(C)on2)c(OC)c1	2.1	10.6	-1.5	5060	0.9	40.2*
Clc1ccc(CN2C3=NCCN3c3ccccc32)cc1Cl	-5.7	-3.6	0.4	23094*	0.0	-3.2
COC(=O)c1c(NC(=O)C2CCC2)sc(C(=O)N(C)C)c1C	0.6	-6.2	0.9	17349*	?	21.7
c1ccc(-c2ccnc3ncnn23)nc1	3.1	0.2	1.4	3758	-0.1	6.0
CCN(CC)c1ccc(/C=N/N2CCN(Cc3cccc4ccccc34)CC2)c(O)c1	-1.9	-8.4	-7.7	23476*	-4.3	-2.5
CC(C)c1cccc(OCCN2CCCC2)c1	1.2	22.6	-5.7	4102	0.8	6.4
COc1ccccc1NC(=O)C(=O)N/N=C(\C)CC(=O)Nc1ccccc1C(F)(F)F	0.3	-7.6	-1.6	3641	-0.7	22.9
SMILES	Mtb FBA inh	BoNT-F LC inh	Anthrax LF inh2	Autofluor counter	BoNT A protease	GDH-TPI inh
COC(=O)COc1cc(OCC(=O)OC)c2c(C)c(Cl)c(=O)oc2c1	+	2.6	-0.2	2436	0.5	8.6
CCOP(=O)(OCC)c1nc(Cc2ccccc2)oc1NCc1ccccc1	-0.2	?	-18.0	4096	?	5.7
C[N+](C)(C)CCC(=O)N1C/C(=C/c2ccccc2)C(=O)/C(=C\c2ccccc2)C1	0.1	-11.9	3.3	4045	-0.7	40.5*
COc1ccc(N2C(=O)CC(c3ccccc3)CC2=O)cc1	-1.0	-3.1	-4.3	3804	0.2	-2.2
Cn1nc(C(=O)NC2CCCCCC2)ccc1=O	-0.6	-4.3	-2.5	22596*	?	10.7
O=C(Oc1ccccc1C(=O)N1CCOCC1)c1ccc(Br)cc1	0.3	-0.5	0.6	20205*	?	-1.8
CC1CCCCN1CCNC(=O)c1cc2c(-c3ccccc3F)nn(C)c2s1 (stereo unspecified)	22.4	10.9	1.3	8392	1.0	8.1
COc1cc(C(=O)OC(C)C(=O)Nc2ccc3c(c2)OCO3)ccc1OCc1c(C)noc1C (stereo unspecified)	-1.4	-5.6	1.9	3864	0.8	-6.8
O=C(N/N=C/c1ccc([N+](=O)[O-])cc1)c1cc(C2CC2)nc2ccccc12	-4.7	?	-2.3	3501	-0.6	33.3*
CCCNS(=O)(=O)c1ccc(CCC(=O)NCc2ccc3c(c2)OCO3)cc1	-0.1	4.6	3.6	3528	0.2	-2.8
Cc1ccc(CN(C(=O)c2cc3ccccc3oc2=O)C2CCS(=O)(=O)C2)cc1 (stereo unspecified)	6.1	3.8	0.7	21783*	1.6	12.7
CCOC(=O)N1CCN(C(=O)c2ccc(NS(C)(=O)=O)cc2)CC1	-1.0	0.6	-2.7	16339*	-0.3	10.7
Cn1nc(CC(=O)NC2CCCCCC2)c2ccccc2c1=O	-0.7	0.5	-7.2	4238	-0.5	2.8
COC(=O)Cc1c(C)nc2nc(NCc3ccc(Cl)cc3)[nH]n2c1=O	2.5	-4.5	0.7	9208	0.3	2.8
COc1ccc(/C=C/C(=O)Nc2cccnc2Cl)cc1	1.3	9.0	9.4	3502	2.3	31.2*
OC(c1ccccc1)(c1nc(-c2cc(F)cc(F)c2)cs1)C(F)(F)F (stereo unspecified)	-2.5	-1.6	2.0	3699	0.1	5.3
Cc1ccc(CN2CCN(/N=C/C(Br)=C\c3ccccc3)CC2)cc1	1.7	-0.2	-11.2	4067	0.2	-1.6
O=C(OCC(=O)N1CCCCC1)c1cc(NS(=O)(=O)c2ccc(Cl)c([N+](=O)[O-])c2)ccc1O	0.4	-10.2	0.5	2598	-0.7	3.4
COc1ccc(C)cc1NS(=O)(=O)c1ccccc1	1.1	5.0	-3.5	3077	0.4	11.4
Cc1ccc(CNC(=O)CCSCc2ccccc2F)cc1	-0.8	-9.2	-14.7	3756	0.6	-6.3
CCN(CC)CCCn1c(=S)[nH]c2cc(C(=O)OC)ccc2c1=O	6.4	-2.6	-1.0	23192*	0.9	13.1

Source: PubChem BioAssay (several laboratories)
